From PubChem BioAssay (NCI)
Compounds without any hit were thinned out: in the full panel of roughly 79,000, 15% have a hit. Active and inactive are the calls of the source. Cut-off read from the data, not from the text of the source: active = growth inhibition above about 70%; inactive = the rest.

Assays:
[1] = NCI Yeast Anticancer Drug Screen. Data for the sgs1 strain (AID 173);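 note: 0% = growth of vehicle-only control cultures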; conditions: S. cerevisiae sgs1 mutant, active compounds read high
Outline: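 Compounds applied to genetically altered yeast; growth compared with vehicle-treated cultures to give % inhibition.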

[2] = NCI Yeast Anticancer Drug Screen. Data for the mlh1 rad18 strain (AID 175); conditions: S. cerevisiae mlh1 rad18 strain growth inhibition, active compounds read high
Outline: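 Cells of a genetically altered yeast strain, deficient in DNA damage repair, were treated with compound. Their growth was then compared with that of vehicle-treated cultures to give inhibition.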

[3] = NCI Yeast Anticancer Drug Screen. Data for the rad18 strain (AID 177); conditions: S. cerevisiae rad18 mutant growth inhibition, active compounds read high
Outline: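 Compounds are applied to a repair-deficient yeast strain, and growth is compared with that of vehicle-treated cultures to give percent inhibition.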

[4] = NCI Yeast Anticancer Drug Screen. Data for the wt1 strain (AID 149);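 note: 0% = growth of vehicle-treated wt1 cultures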; conditions: S. cerevisiae wt1 strain (SPY 50644) growth inhibition, active compounds read high
Outline: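 Vehicle-normalised growth inhibition; strain wt1; compound exposure.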

[5] = NCI Yeast Anticancer Drug Screen. Data for the mgt1 strain (AID 153); conditions: S. cerevisiae mgt1 mutant growth inhibition, active compounds read high
Outline: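 Growth inhibition relative to vehicle controls was scored for the mgt1 yeast strain after compound exposure.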

[6] = NCI Yeast Anticancer Drug Screen. Data for the rad50 strain (AID 155);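 note: 0% = growth of vehicle-only cultures of the same strain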; conditions: S. cerevisiae rad50 strain growth inhibition, active compounds read high
Outline: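 A DNA repair-deficient yeast mutant serves as the test organism; compound-induced growth inhibition is calculated against vehicle-treated cells.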

[7] = NCI Yeast Anticancer Drug Screen. Data for the mec2-1 strain (AID 157); conditions: S. cerevisiae mec2-1 strain, active compounds read high
Outline: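 Growth inhibition is read against vehicle-treated controls after compound exposure of the mec2-1 yeast strain, which is defective in DNA damage repair or cell cycle control.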

[8] = NCI Yeast Anticancer Drug Screen. Data for the rad14 strain (AID 159);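 note: 0% = growth of vehicle-treated control cultures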; conditions: S. cerevisiae rad14 strain growth inhibition, active compounds read high
Outline: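 Vehicle-treated cultures served as the baseline for growth inhibition of a DNA repair-mutant yeast strain exposed to each compound.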

[9] = NCI Yeast Anticancer Drug Screen. Data for the sgs1 mgt1 strain (AID 161);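 note: 0% = growth of cultures given vehicle only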; conditions: S. cerevisiae sgs1 mgt1 strain, active compounds read high
Outline: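 Yeast cells carrying a defined DNA-repair defect were exposed to test compounds. Growth inhibition was measured relative to vehicle-treated controls.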

[10] = NCI Yeast Anticancer Drug Screen. Data for the CLN2oe strain (AID 163);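 note: 0% = growth of vehicle-only control cultures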; conditions: S. cerevisiae CLN2oe strain, active compounds read high
Outline: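 Compound-treated yeast; growth vs vehicle ctrl = % inhibition. Genetically altered strain (cell-cycle control).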

[11] = NCI Yeast Anticancer Drug Screen. Data for the cln2 rad14 strain (AID 165);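 note: 0% = growth equal to vehicle treated cultures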; conditions: S. cerevisiae cln2 rad14 strain, active compounds read high
Outline: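 Growth inhibition, relative to vehicle-treated controls, is the read-out. The test organism is a yeast strain with defined genetic alterations, cln2 rad14.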

[12] = NCI Yeast Anticancer Drug Screen. Data for the bub3 strain (AID 167); conditions: S. cerevisiae bub3 mutant strain, active compounds read high
Outline: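 Inhibition values come from growth of compound-treated mutant yeast normalised to vehicle-treated controls.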

[13] = NCI Yeast Anticancer Drug Screen. Data for the wt2 strain (AID 169);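 note: 0% = growth of vehicle-treated yeast cultures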; conditions: S. cerevisiae wt2 strain growth inhibition, active compounds read high
Outline: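 Compound exposure of yeast; growth compared with vehicle controls; inhibition reported.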

[14] = NCI Yeast Anticancer Drug Screen. Data for the mlh1 strain (AID 171);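 note: 0% = growth of vehicle-treated control cultures of the same strain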; conditions: S. cerevisiae mlh1 strain growth inhibition, active compounds read high
Outline: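 Compounds are applied to a genetically altered yeast strain, and its growth is compared with that of vehicle-treated cultures to give percent inhibition.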

[15] = NCI Yeast Anticancer Drug Screen. Data for the rad50EPP+ strain (AID 151);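 note: 0% = growth of vehicle-treated control cultures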; conditions: S. cerevisiae rad50 mutant strain, active compounds read high
Outline: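 rad50EPP+ yeast treated with test compounds. Readout: growth vs vehicle control.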

[16] = at 5.0 µM (retest, dose inferred, filed as 0.5)
[17] = at 50.0 µM (retest, dose inferred, filed as 5.0)

Measured: growth inhibition

COc1cc(C2SCC(=O)N2c2ccc(-c3ccc(-n4c(-c5ccccc5)nc5ccccc5c4=O)cc3)cc2)cc(OC)c1OC (centres undefined)
inactive: [1]; at 1.2 µM -3% | [1]; at 3.7 µM -1% | [1]; at 11.0 µM 2% | [1]; at 33.0 µM -1% | [1]; at 100.0 µM -7% | [2]; [16] 6% | [2]; [17] 37% | [2]; at 50.0 µM 19.4% | [3]; at 1.2 µM -3% | [3]; at 3.7 µM 0% | [3]; at 11.0 µM 0% | [3]; at 33.0 µM 3% | [3]; at 100.0 µM 1%

OC(COc1cccc2ccccc12)CN1CCOCC1 (centres undefined)
inactive: [4]; at 1.2 µM 13% | [4]; at 3.7 µM 23% | [4]; at 11.0 µM 30% | [4]; at 33.0 µM 31% | [4]; at 100.0 µM 30% | [5]; at 1.2 µM 8% | [5]; at 3.7 µM 26% | [5]; at 11.0 µM 42% | [5]; at 33.0 µM 52% | [5]; at 100.0 µM 55% | [6]; at 1.2 µM 11% | [6]; at 3.7 µM 19% | [6]; [16] 54% | [6]; at 11.0 µM 42% | [6]; at 33.0 µM 37% | [6]; at 100.0 µM 36% | [7]; at 1.2 µM 9% | [7]; at 3.7 µM 17% | [7]; [16] 24% | [7]; at 11.0 µM 23% | [7]; at 33.0 µM 27% | [7]; [17] 46% | [7]; at 50.0 µM 37% | [7]; at 100.0 µM 39% | [8]; at 1.2 µM 41% | [8]; at 3.7 µM 39% | [8]; at 11.0 µM 45% | [8]; at 33.0 µM 49% | [8]; at 100.0 µM 52% | [9]; [16] 43% | [9]; at 50.0 µM 46.5% | [10]; at 1.2 µM 21% | [10]; at 3.7 µM 48% | [10]; at 11.0 µM 61% | [10]; at 33.0 µM 69% | [11]; [16] 14% | [11]; [17] 59% | [12]; at 1.2 µM 8% | [12]; at 3.7 µM 25% | [12]; [16] 35% | [12]; at 11.0 µM 29% | [12]; at 33.0 µM 57% | [12]; [17] 60% | [12]; at 50.0 µM 49.1% | [12]; at 100.0 µM 47% | [13]; at 1.2 µM 17% | [13]; at 3.7 µM 27% | [13]; at 11.0 µM 32% | [13]; at 33.0 µM 39% | [13]; at 100.0 µM 35% | [14]; at 1.2 µM 11% | [14]; at 3.7 µM 21% | [14]; at 11.0 µM 33% | [14]; at 33.0 µM 18% | [14]; at 100.0 µM 37% | [1]; at 1.2 µM 29% | [1]; at 3.7 µM 49% | [1]; at 11.0 µM 61% | [1]; at 33.0 µM 59% | [1]; at 100.0 µM 56% | [2]; [16] 37% | [2]; [17] 49% | [2]; at 50.0 µM 37.3% | [3]; at 1.2 µM 32% | [3]; at 3.7 µM 39% | [3]; at 11.0 µM 55% | [3]; at 33.0 µM 64% | [3]; at 100.0 µM 51%
active: [6]; [17] 78% | [6]; at 50.0 µM 71.5% | [9]; [17] 71% | [10]; at 100.0 µM 72% | [11]; at 50.0 µM 73.5%

COc1ccc(-c2cn(-c3ccc(I)cc3)c3ncnc(N)c23)cc1
active: [7]; [17] 78% | [9]; [17] 82% | [12]; [17] 72%
inactive: [4]; at 1.2 µM -4% | [4]; at 3.7 µM -4% | [4]; at 11.0 µM -10% | [4]; at 33.0 µM -11% | [4]; at 100.0 µM -2% | [15]; at 1.2 µM -2% | [15]; at 3.7 µM 1% | [15]; at 11.0 µM 6% | [15]; at 33.0 µM 8% | [15]; at 100.0 µM 6% | [5]; at 1.2 µM -6% | [5]; at 3.7 µM -8% | [5]; at 11.0 µM -11% | [5]; at 33.0 µM 2% | [5]; at 100.0 µM 17% | [6]; at 1.2 µM -2% | [6]; at 3.7 µM -2% | [6]; [16] 4% | [6]; at 11.0 µM -2% | [6]; at 33.0 µM 1% | [6]; [17] 69% | [6]; at 50.0 µM 14.8% | [6]; at 100.0 µM -10% | [7]; at 1.2 µM -4% | [7]; at 3.7 µM -4% | [7]; [16] -6% | [7]; at 11.0 µM -5% | [7]; at 33.0 µM 0% | [7]; at 50.0 µM 1.7% | [7]; at 100.0 µM 1% | [8]; at 1.2 µM -5% | [8]; at 3.7 µM -8% | [8]; at 11.0 µM -12% | [8]; at 33.0 µM -8% | [8]; at 100.0 µM -1% | [9]; [16] 39% | [9]; at 50.0 µM -11.2% | [10]; at 1.2 µM -7% | [10]; at 3.7 µM -8% | [10]; at 11.0 µM -2% | [10]; at 33.0 µM 9% | [10]; at 100.0 µM 4% | [11]; [16] 4% | [11]; [17] 65% | [11]; at 50.0 µM -0.5% | [12]; at 1.2 µM -2% | [12]; at 3.7 µM -2% | [12]; [16] 12% | [12]; at 11.0 µM -3% | [12]; at 33.0 µM 0% | [12]; at 50.0 µM 13.2% | [12]; at 100.0 µM 0% | [13]; at 1.2 µM -4% | [13]; at 3.7 µM -8% | [13]; at 11.0 µM -10% | [13]; at 33.0 µM -8% | [13]; at 100.0 µM -8% | [14]; at 1.2 µM -2% | [14]; at 3.7 µM -5% | [14]; at 11.0 µM -5% | [14]; at 33.0 µM 10% | [14]; at 100.0 µM 9% | [1]; at 1.2 µM -4% | [1]; at 3.7 µM -5% | [1]; at 11.0 µM -3% | [1]; at 33.0 µM 26% | [1]; at 100.0 µM 29% | [2]; [16] 4% | [2]; [17] -17% | [2]; at 50.0 µM 14.2% | [3]; at 1.2 µM -5% | [3]; at 3.7 µM -9% | [3]; at 11.0 µM -10% | [3]; at 33.0 µM -4% | [3]; at 100.0 µM 0%
